Source: PubChem BioAssay
In the library only some 3.3% were active in any assay of this set; here they are far more common.
AmpC detergent: qHTS Inhibitors of AmpC Beta-Lactamase (assay with detergent); P00811; AmpC hydrolysis of nitrocefin, absorbance 480 nm, 0.01% Triton; Potency, µM (top dose mostly 114 µM), without a hit: top-dose activity change, negative = inhibition, actives largely listed as inhibitors; 370,000 compounds, 0.041% hits; AID 485294, 2010;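 further: 0% = no-compound wells and -100% = no-enzyme wells; nearly all actives have a fitted effect of over 25% in size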
Target sequence (P00811 whole entry, looked up): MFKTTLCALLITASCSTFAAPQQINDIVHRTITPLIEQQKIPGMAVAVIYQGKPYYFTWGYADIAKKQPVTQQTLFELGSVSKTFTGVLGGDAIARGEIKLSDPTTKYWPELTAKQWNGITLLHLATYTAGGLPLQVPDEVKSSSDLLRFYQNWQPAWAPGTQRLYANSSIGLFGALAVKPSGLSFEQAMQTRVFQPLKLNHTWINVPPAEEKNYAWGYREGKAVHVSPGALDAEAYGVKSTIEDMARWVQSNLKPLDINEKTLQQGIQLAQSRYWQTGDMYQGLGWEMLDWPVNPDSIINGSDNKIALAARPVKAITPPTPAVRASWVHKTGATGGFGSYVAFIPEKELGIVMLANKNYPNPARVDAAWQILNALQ
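AmpC (5.3 nM in the dispensed reagent) in 20 mM phosphate pH 7.0 with 0.01% (detergent screen) or 0.0001% Triton X-100 was preincubated with compounds for 15 min at room temperature. Nitrocefin was then added from an 800 uM solution, and hydrolysis was followed at 480 nm.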
Sm TGR block: qHTS Assay for the Inhibitors of Schistosoma Mansoni Peroxiredoxins; Potency, µM (doses to about 114 µM), for the others: at the top dose activity change, negative = inhibition, hits mostly inhibitors; purified TGR, DTNB reduction, TNB absorbance 405 nm; Schistosoma mansoni thioredoxin glutathione reductase (TGR), Q962Y6; 360,000 compounds, 3% hits; further: nearly all actives have a fitted effect of over 60% in size
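First, TGR (20 nM dispensed) and NADPH were mixed with compound. Second, a 15 min room-temperature incubation followed. Third, further NADPH and then DTNB were added to start the reaction. Finally, TNB absorbance was monitored kinetically.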
AmpC inh no detg: qHTS Inhibitors of AmpC Beta-Lactamase (assay without detergent); AmpC nitrocefin hydrolysis, absorbance 480 nm, 0.0001% Triton; Potency, µM (series often up to 57.1 µM), without a hit: at the highest dose activity change, negative = inhibition, hits mostly inhibitors; 330,000 compounds, 0.52% hits; AID 485341, 2010;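 further: plate controls were no compound for no effect and no enzyme for full effect; nearly all actives have a fitted effect of over 20% in size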
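20 mM phosphate pH 7.0 + 0.01% (detergent screen) or 0.0001% Triton X-100; 5.3 nM AmpC reagent; cpd preinc 15 min RT; nitrocefin (800 uM stock) to start; A480 q20 s × 4 min; Activity was normalised to no-enzyme and no-compound control wells.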
The depositor's hits bear a star; ? = inconclusive; nt = no result given; [ ] = another dose, or the depositor's remark. The call rests on the fitted dose curve; in most records, active means well fitted curve in the direction sought with a large enough effect; inconclusive means small, poorly fitted or top-dose-only effect, or another doubt; inactive means no such curve, though single readings can be large; an effect the other way counts as inactive or inconclusive. Unless noted, on the % scale 0 is the no-effect control and ±100 the full control effect; potency means the concentration at half of the fitted maximal effect.

SMILES | AmpC detergent | Sm TGR block | AmpC inh no detg
COc1ccc(OC)c(-c2cc(C(=O)N/N=C(\C)c3cccnc3)c3ccccc3n2)c1 | -7% | -16% | -4%
COc1ccccc1OCC(=O)Nc1ccc(S(=O)(=O)N(C)c2ccccc2)cc1 | -1% | 5% | 1%
Fc1ccccc1/C=N/n1cc(-c2ccccc2)[nH]c1=S | 3% | -6% | -58%
OC(c1ccc(F)cc1)(C1CCCCC1)C(CN1CCOCC1)c1ccccc1 (configuration not stated) | ? | 89µM* | 88%
CN1C(C(=O)NCC2CC2)CC2Cn3c(nc4cc5ccccc5cc43)C21 (configuration not stated) | -5% | -13% | 20%
COC(=O)[C@@]12CCCCN1[C@H](c1ccc(-c3cccc(Cl)c3)c(OC)c1)[C@H]1C(=O)N(C)C(=O)[C@H]12 | -6% | -21% | 0%
CNc1ccccc(C(=O)/C=C/c2ccccc2OC)c1=O | -12% | 2.8µM* | -44%
O=C(COC(=O)/C=C/c1ccc(C(F)(F)F)cc1)NC1CCS(=O)(=O)C1 (configuration not stated) | ? | -1% | 94%
O=S(=O)(NCc1ccc(F)cc1)c1ccccc1Br | 5% | ? | -17%
Cc1ccc(S(=O)(=O)Cc2cc(F)c([N+](=O)[O-])cc2[N+](=O)[O-])cc1 | 0% | 1.8µM* | -41%
COc1ccc(-n2c(N)c(C(=O)NCc3ccco3)c3nc4ccccc4nc32)cc1 | 2% | 45µM* | 70%
Cc1cc(C(=O)Nn2c(-c3ccc(Br)cc3)nc3ccccc3c2=O)ccc1[N+](=O)[O-] | -13% | -8% | 14µM*
Cc1ccc(NC(=O)N2CCN(C(=O)c3nsc4ccccc34)CC2)cc1C | -1% | -2% | nt
Nc1cc([N+](=O)[O-])ccc1Nc1ccc(O)cc1 | 1% | ? | 32µM*
Cc1ccccc1/C=C/c1cccc[n+]1C | ? | -3% | -32%
CCOc1ccc(N2CC(NC(=O)c3ccc4c(c3)OCO4)CC2=O)cc1 (configuration not stated) | -1% | 1% | nt
O=C(CCCN1C(=O)/C(=C/c2ccccc2Cl)SC1=S)NNC(=O)c1ccc(Cl)cc1 | -9% | 0% | -19%
COCCCNC(=O)C(C)n1c2ccccc2c2cnn(C)c(=O)c21 (configuration not stated) | 14% | 8% | nt
CN1C(=O)CC(N2CCN(CCN=CC3=C(O)CC(C)(C)CC3=O)CC2)C1=O (configuration not stated) | -14% | 0% | -11%
CCc1[nH]c(=O)[nH]c1C(C)S(=O)(=O)c1ccc(C)cc1 (configuration not stated) | -2% | 0.28µM* | -1%
CCn1cc(C(=O)NCCN(CC(C)C)CC(C)C)c(=O)c2cc(S(=O)(=O)N(C)C3CCCCC3)ccc21 | 1% | 0% | nt
CC(NC(=O)Nc1ccc([N+](=O)[O-])cc1)C(c1ccccc1)N1CCOCC1 (configuration not stated) | -2% | 28µM* | -15%[11.4 µM]
CC(=O)N1CCc2c(sc3c2c(=O)n(-c2ccccc2C)c(=O)n3CC(=O)Nc2ccccc2)C1 | -2% | -11% | nt
Cc1ccc(CN(C)C(=O)c2cc(COc3cccc(C(F)(F)F)c3)on2)o1 | -1% | 10µM* | 17%
Cc1ccccc1NC(=S)N(CCCN1CCOCC1)Cc1ccccn1 | -10% | 5% | -30%
SMILES | AmpC detergent | Sm TGR block | AmpC inh no detg
COc1ccc(C(=O)NC(=S)SCC(=O)O)cc1 | -3% | ? | -16%
CCOC(=O)C1CCCN(C(=O)c2cccc([N+](=O)[O-])c2C)C1 (configuration not stated) | ? | 32% | 5%
CC(=O)N/C(=C\c1ccccc1)C(=O)OCc1ccccc1 | 2% | 15% | 3%
COc1cccc(-c2nn3c(-c4ccco4)nnc3s2)c1 | ? | 45µM* | 10%
CC(C)C(NC(=O)c1ccccc1F)C(=O)NCc1ccccc1 (configuration not stated) | 4% | -4% | -9%
Cn1cccc1CC(=O)N/N=C/C=C/c1ccco1 | 1% | 11µM* | -9%
CCOc1ccc(C(=O)OC(C)C(=O)N2CCN(Cc3ccccc3)CC2)cc1 (configuration not stated) | nt | nt | 135%
O=C1C2C3C=CC(CC3)C2C(=O)N1c1ccccc1[N+](=O)[O-] (configuration not stated) | -5% | 18µM* | -18%
C[n+]1ccccc1/C=C/c1c(F)cccc1F | ? | 13µM* | -22%
COc1cc(-n2c(N)c(C(=O)NCc3ccco3)c3nc4ccccc4nc32)cc(OC)c1OC | -2% | 25µM* | 189%
CCOc1cccc(C2c3[nH]c4ccccc4c3CCN2C(=O)CCc2ccccc2)c1 (configuration not stated) | 27% | 5% | nt
CCC(C)[C@H](N)c1cn([C@@H](Cc2ccc(O)cc2)C(=O)N2CCNCC2)nn1 (some centres not stated) | -4% | -7% | -9%
S=C(Nc1ccc2nc(-c3ccccn3)c(-c3ccccn3)nc2c1)N1CCCCC1 | 0% | -1% | 42%
O=C(CNC(=O)c1ccc(Br)cc1)c1ccccc1 | -14% | -8% | -14%
COc1ccc(C2SCC(=O)Nc3c2c(=O)[nH]n3C2CCCCCC2)cc1 (configuration not stated) | ? | 40µM* | -22%
COC(=O)c1ccc(NC(=O)CSc2nncn2-c2ccccn2)cc1 | -4% | -27% | -36%
COc1ccc(NC(=O)c2oc3ccccc3c2NC(=O)C23CC4CC(CC(C4)C2)C3)c(OC)c1 | 5% | -1% | nt
CCOC(=O)CC(NC(=O)c1cc2c(=O)n3cccc(C)c3nc2s1)c1ccc(OCC(C)C)c(OC)c1 (configuration not stated) | -3% | -6% | nt
NC(=O)/C=C\C(=O)Nc1cccc(C(F)(F)F)c1 | -1% | 3.5µM* | -14%
Cc1ccc(NC(=O)CSc2ncc3ccccn23)cc1C | 8% | -1% | -30%
O=[N+]([O-])c1ccc(S(=O)(=O)CC(CN2CCOCC2)N2CCOCC2)cc1 (configuration not stated) | 5% | ? | -16%
CN(CCC#N)C(=S)Nc1ccc(S(=O)(=O)N2CCOCC2)cc1 | -12% | 59% | -16%
COc1cc2c(cc1OC)C1=C(C#N)COCN1CC2 | -9% | 20µM* | 0%
COc1ccc(S(=O)(=O)/N=C2/NC(=O)/C(=C/c3ccco3)S2)cc1 | -4% | ? | -26%
N#Cc1c(N2CCN(C(=O)c3ccccc3Cl)CC2)nc(-c2ccccc2)c2c1CCCC2 | 2% | 11% | 4%
O=C(NC1CC1)c1cc(-c2ccco2)nc2ccccc12 | -2% | 10µM* | ?
COc1ccccc1NC(=O)C(C)N(C)CC(=O)Nc1cccc2ccccc12 (configuration not stated) | nt | nt | 12%
COC(=O)c1ccc(=O)c2nc3/c(=C/O)c(O)cc(=O)c3[nH]c12 | ? | 50µM* | -38%
COCCn1c(SCc2cccc(F)c2)nc2cc(C(=O)OC)ccc2c1=O | -6% | 0% | -8%
Cc1ccc(N2CCN(C(=O)c3c(C)oc4nc(C)nc(N5CCCC5)c34)CC2)c(C)c1 | 17% | 28% | nt
